These results are taken from PubChem BioAssay (EPA / NIEHS).

Values joined by “and” are separate entries in the source; they are usually repeats but may differ in a detail not shown here. Equal entries are not always repeated. Active and inactive are the calls of the source. The calls were made as follows: active = hit-call score of the fitted dose curve at least 0.9, where 1 is the maximum; inactive = score below 0.9.

Read-out in the assay: Tissue plasminogen activator (tPA), PLAT (gene 5327)
Put plainly: BSK_BF4T_tPA: BioMAP Diversity Plus: BF4T Assay for Tissue plasminogen activator (tPA) Biomarker Activity (AID 2284272). The note with it: primary human bronchial epithelial cells with fibroblasts. How it is done: BSK_BF4T is a cell-based, multiplexed-readout assay that uses bronchial epithelial cells and dermal fibroblasts, a human vascular primary cell, with measurements taken at 24 hours after chemical dosing in a microplate: 96-well plate.BSK_BF4T_tPA is an assay component measured in the BSK_BF4T assay. It measures tPA antibody related to regulation of gene expression using ELISA technology.Data from the assay component BSK_BF4T_tPA was analyzed at the endpoint, BSK_BF4T_tPA, in the positive analysis fitting direction relative to DMSO as the negative control and baseline of activity. Using a type of binding reporter, gain or loss-of-signal activity can be used to understand protein changes. To generalize the intended target to other relatable targets, this assay endpoint is annotated to the 'protease' intended target family, where the subfamily is 'serine protease'.
The levels of cell surface (or secreted, indicated by the prefix "s") biomarker endpoints were measured by ELISA. Overt cytotoxicity to cells in confluent adherent cultures (all systems other than the BT system) was assessed by measuring total protein levels using sulforhodamine B (SRB) staining in parallel cultures at the time of biomarker measurements, indicated as SRB endpoints. For proliferation assays for adherent cell types, individual cell types are cultured at sub-confluence and relative cell numbers quantified by SRB staining at time points optimized for each system (48 h: 3C and CASM3C systems; 72 h: BT and HDF3CGF systems; 96 h: SAg system). SRB was performed by staining cells with 0.1% SRB after fixation with 10% TCA and reading wells at 560 nm.Viability and proliferation of PBMC (T cells) was quantified by Alamar Blue reduction for the SAg and BT systems. For PBMC viability (referred to as PBMC Cytotoxicity within the assay endpoint names), cells were plated (75,000/well in a 96-well plate) and then chemical samples added for 1 h before addition of activators, SEB and TSST-1 (20 ng/mL final concentration each). Cells were incubated for 90 h. Then, Alamar Blue (20 uL/well) (Invitrogen, Cat DAL1100) was added for 6 h, and the plates were read with a fluorescence microplate reader at 546/580 nm (excitation/emission). For PBMC proliferation, cells were plated and activated as above but incubated for only 16 h prior to addition of Alamar Blue. Plates were read after 6 h.
Take `O=C(O)C(F)(F)C(F)(F)OC(F)(F)F`: the result was inactive.
As for `N=C(N)C(F)(F)C(F)(F)C(F)(F)C(F)(F)C(F)(F)C(F)(F)C(F)(F)F`, the result was inactive.
As to `OCC(F)(F)C(F)(F)C(F)(F)C(F)(F)C(F)(F)C(F)F`, the result was inactive.
On the same count and under the same terms, the entry for `C=C(C)C(=O)OCC(F)(F)C(F)(F)C(F)(F)F` is “inactive”.
On to `FC(F)(F)C(F)(F)C(F)(F)C(F)(F)CCI`, for which the result was inactive.
For the compound `O=C(O)C(F)(F)C(F)(F)F`, the result was inactive.
In the case of `O=C(O)C(F)(F)C(F)(F)C(F)(F)C(F)(F)C(F)(F)C(F)(F)C(F)(F)C(F)(F)Cl`, the AC50 is 10.7 µM (active) and 5.95 µM (active).
With `O=C(O)C(F)(F)C(F)(F)C(F)F`, the result was inactive.
Regarding `OCCCC(F)(F)C(F)(F)C(F)(F)C(F)(F)C(F)(F)C(F)(F)C(F)(F)F`, the AC50 was 56.6 µM (active) and 47.7 µM (active).
For `FC(F)(I)C(F)(F)C(F)(F)C(F)(F)I`, the AC50 is 39.8 µM (active) and 46.2 µM (active) and 48.8 µM (active).
On to `C=CC(F)(F)C(F)(F)C(F)(F)C(F)(F)C(F)(F)C(F)(F)C(F)(F)C(F)(F)C=C`, for which the outcome was inactive.
Turning to `FC(F)(F)C(F)(F)C(F)(F)N(C(F)(F)C(F)(F)C(F)(F)F)C(F)(F)C(F)(F)C(F)(F)F`, the result was inactive.
With `O=C(O)C(F)(F)C(F)(F)C(F)(F)C(F)(F)C(F)(F)C(F)(F)C(F)(F)C(F)(F)C(F)(F)C(F)(F)C(F)(F)C(F)(F)F`, the outcome was inactive.
With `O=S(=O)(OCCOC(F)(F)F)C(F)(F)F`, the result was inactive.
For `FC(F)(F)C(F)(F)C(F)(F)CI`, the result was inactive.
On the same count and under the same terms, the result for `FC(F)(F)C(F)(F)C(F)(F)C(F)(F)C(F)(F)C(F)(F)C(F)(F)I` reads “inactive”; that for `C=C(C)C(=O)OCCC(F)(F)C(F)(F)C(F)(F)C(F)(F)C(F)(C(F)(F)F)C(F)(F)F`, “inactive”; that for `OCC(F)(F)C(F)(F)C(F)(F)C(F)F`, “inactive”.
Regarding `OCCCC(F)(F)C(F)(F)C(F)(F)F`, the result was inactive.
As to `C=CC(=O)OCC(F)(F)C(F)(F)C(F)(F)C(F)(F)COC(=O)C=C`, the AC50 is 8.21 µM (active) and 9.07 µM (active).
Take `C=CC(F)(F)C(F)(F)C(F)(F)C(F)(F)C(F)(F)C(F)(F)C(F)(F)C(F)(F)F`: the outcome was inactive.
Turning to `CCCCCCCCC(F)(F)C(F)(F)C(F)(F)C(F)(F)C(F)(F)C(F)(F)F`, the outcome was inactive.
As to `O=S(=O)(OCC(F)F)C(F)(F)F`, the outcome was inactive.
Take `FC(F)(F)C(F)(F)C(F)(F)C(F)(F)C(F)(F)C(F)(F)C(F)(F)C(F)(F)CCS`: the outcome was inactive.
With `FC(F)(Br)C(F)(F)C(F)(F)C(F)(F)C(F)(F)C(F)(F)Br`, the outcome was inactive.
Same read-out and setting: the entry for `O=P(O)(O)OCCC(F)(F)C(F)(F)C(F)(F)C(F)(F)C(F)(F)C(F)(F)F` is “inactive”.
The same measure, in the same setting: the entry for `O=C(O)C(F)(F)C(F)(F)C(F)(F)C(F)(F)C(F)(F)C(F)(F)C(F)(F)C(F)(F)C(F)(F)C(F)(F)C(F)(F)C(F)(F)C(F)(F)F` is “inactive”.
Same read-out and setting: the entry for `FC(F)(F)C(F)(F)C(F)(F)C(F)(F)C(F)(F)C(F)(F)CC1CO1` (stereo not given) is “inactive”.
Consider `O=C(O)C=C(C(F)(F)F)C(F)(F)F`, for which the AC50 is 8.23 µM (active) and 1.27 µM (active).
In the case of `O=C(CC(=O)C(F)(F)C(F)(F)F)C(F)(F)F`, the outcome was inactive.
As to `O=C(O)C(F)(OC(F)(F)C(F)(OC(F)(F)C(F)(F)C(F)(F)F)C(F)(F)F)C(F)(F)F` (stereo not given), the outcome was inactive.
Consider `FC1CC(F)(F)C(F)(F)C1(F)F` (stereo not given), for which the result was inactive.
Same read-out and setting: the result for `FC(F)(F)C(F)(F)C(F)(F)C(F)(F)C(F)(F)C(F)(F)C(F)(F)C(F)(F)F` reads “inactive”; that for `CC(C)(C)C(=O)CC(=O)C(F)(F)C(F)(F)C(F)(F)F`, “inactive”.
Same read-out and setting: the entry for `NC(=O)C(F)(F)C(F)(F)C(F)(F)C(F)(F)F` is “inactive”; for `COC(=O)CCC(F)(F)C(F)(F)C(F)(F)C(F)(F)F` it is “inactive”; for `C=CC(=O)OCC(F)(F)C(F)(F)C(F)(F)C(F)(F)C(F)(F)C(F)(F)C(F)(F)F` it is “inactive”.
In the case of `O=C(O)C(F)(F)C(F)(F)C(F)(F)F`, the outcome was inactive.
For the compound `O=S(=O)(O)C(F)(F)C(F)(F)C(F)(F)C(F)(F)C(F)(F)C(F)(F)C(F)(F)F`, the outcome was inactive.
For `FC(F)(F)C(F)(F)C(F)(F)C(F)(F)C(F)(F)C(F)(F)C(F)(F)Br`, the result was inactive.
